# NPC1 prom act = activates the NPC1 promoter. AID 485313. Huh7 NPC1 promoter luciferase reporter, 24 h. Potency, µM (series often up to 9.22 µM), usual class: activators. 320,000 tested, 2.4% active; further: nearly all actives have a fitted effect of over 60% in size
#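 Huh7 cells stably carrying NPC1 promoter–luciferase, plated in Opti-MEM with 10% FBS for 2 h, were exposed to compound in DMSO for 24 h at 37 °C; luciferase reagent was added for 10 min and luminescence read.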
# ELG1 genotoxic = genotoxicity induction in ELG1-luciferase HEK293T cells | Potency, µM (titrated, usually from 46 µM), actives largely listed as activators | HEK293T ELG1-luciferase reporter, luminescence, 16 h | 330,000 tested, 1.3% active; further: nearly all actives have a fitted effect of over 60% in size
#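 DMSO vehicle served as control against compound-treated ELG1-luciferase HEK293T cells; exposure lasted 16 hr at 37 °C and 5% CO2, followed by ONE-Glo luminescence detection after 30 min.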
# ELG1 DNA repair = ELG1-dependent DNA repair inhibition; HEK293T ELG1-luciferase reporter, luminescence, 16 h; DNA damage induced by 5-fluorouridine; Potency, µM (doses to about 46.1 µM), actives largely listed as inhibitors; 330,000 tested, 2.3% active; AID 504467; further: nearly all actives have a fitted effect of over 55% in size
#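 Overnight (16 hr) co-exposure of 2,000 cells/well to 5-fluorouridine and compound at 37 °C preceded detection. Luciferase was quantified via ONE-Glo luminescence; loss of signal denotes inhibition.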
# FLuc modulator = firefly luciferase modulation, counter-screen for miR-21 project | P08659 | purified FLuc, Km substrates, luminescence inhibition | Potency, µM (doses to about 57.5 µM), most hits filed as inhibitors | 360,000 tested, 6.9% active | AID 588342; further: nearly all actives have a fitted effect of over 55% in size
# Target sequence (P08659 whole entry, looked up): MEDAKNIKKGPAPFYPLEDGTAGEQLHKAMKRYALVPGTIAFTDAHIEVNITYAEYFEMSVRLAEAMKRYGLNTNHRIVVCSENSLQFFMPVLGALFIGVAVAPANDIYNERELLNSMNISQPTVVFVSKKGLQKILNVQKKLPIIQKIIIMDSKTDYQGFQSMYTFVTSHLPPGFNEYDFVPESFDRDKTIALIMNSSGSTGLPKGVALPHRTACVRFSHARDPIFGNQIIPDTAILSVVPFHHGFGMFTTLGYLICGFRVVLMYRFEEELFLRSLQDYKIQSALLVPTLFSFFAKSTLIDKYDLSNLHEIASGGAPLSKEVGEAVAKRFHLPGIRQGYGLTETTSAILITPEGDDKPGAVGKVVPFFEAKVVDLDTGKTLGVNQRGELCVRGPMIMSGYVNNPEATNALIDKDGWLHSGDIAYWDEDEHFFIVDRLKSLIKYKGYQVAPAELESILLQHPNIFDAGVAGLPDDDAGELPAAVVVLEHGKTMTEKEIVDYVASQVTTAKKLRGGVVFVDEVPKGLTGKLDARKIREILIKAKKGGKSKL
#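 Purified P. pyralis luciferase, 10 nM final, with Km-level 10 uM D-luciferin and 10 uM ATP in 50 mM Tris acetate pH 7.5, 10 mM Mg acetate, 0.01% Tween-20, 0.05% BSA; 6-point qHTS titration about 60 µM downward; luminescence read.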
# SMN2 splice up = increases expression of the SMN2 splice variant; 210,000 tested, 2.8% active; Potency, µM (top dose mostly 46.1 µM), most hits filed as activators; HEK293 SMN2-luciferase splicing reporter, luminescence, 30-36 h; further: nearly all actives have a fitted effect of over 55% in size
#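 HEK293 cells carry an SMN2 minigene-luciferase reporter in which exon 7 inclusion puts luciferase in frame. Cells were seeded at 2000 cells/well, attached for 10-12 hours, then exposed to compounds for 30-36 hours at 37C before ONE-Glo luminescence.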
# Rab9 promoter act = activators of Rab9 promoter | Huh7 Rab9 promoter-luciferase reporter, luminescence, 24 h | Potency, µM (titrated, usually from 9.22 µM), usual class: activators | 320,000 tested, 2.8% active | AID 485297; further: nearly all actives have a fitted effect of over 60% in size
#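 Cell-based reporter: Huh7 stable for Rab9 promoter-driven luciferase, plated in reduced-serum medium with 10% FBS at 1500 cells/well, compound-treated 24 h at 37 °C, luminescence read after 10 min reagent.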
# Numbers stand for hits; 0 = inactive; ? = inconclusive; - = no result given; [ ] = remark or other dose. Compounds with a hit are over-represented: about 9.3% of the library has one in this group of screens. The call rests on the fitted dose curve; in most records, active means well fitted curve in the direction sought with a large enough effect; inconclusive means small, poorly fitted or top-dose-only effect, or another doubt; inactive means no such curve, though single readings can be large; an effect the other way counts as inactive or inconclusive.
SMILES,NPC1 prom act,ELG1 genotoxic,ELG1 DNA repair,FLuc modulator,SMN2 splice up,Rab9 promoter act
CCOc1ccc(NC(=O)CCC(=O)NNC(=O)Nc2cccc(Cl)c2)cc1,0,?,?,0,0,0
CCCc1cc(C(=O)Nc2ccc(F)c(Cl)c2)no1,0,?,0,5.4µM,-,0
Cc1ccc(N=C/C(C(=O)C(F)(F)F)=C(\O)c2cccs2)cc1,1.8µM,?,?,13µM,?,1.8µM
Cc1cc(C)n(-c2cc(C(C)(C)C)nc3c(-c4ccccc4)cnn23)n1,2.5µM,?,?,1.9µM,-,2.8µM
Clc1nc(Nc2ccccc2)nc(Nc2ccccc2)n1,0,0,0,24µM,0,0
Cc1cccc(/C=N/Nc2ccc3ccccc3n2)c1,?,0.23µM,?,0.076µM,0,?
CCCCCCOC(=O)c1ccc(OC(=O)c2cccnc2)cc1,0,18µM,?,?,0,0
CC(Oc1ccc2c(-c3ccccc3)cc(=O)oc2c1)C(=O)NCC(O)c1ccccc1 (stereo unspecified),0,0,?,0,-,0
COc1cccc(Cn2cc(C)cc(NC(=O)NCc3ccccc3)c2=O)c1,0,0,0,2.1µM,-,0
C=CCOc1c(CNc2cccc(C(=O)O)c2)cccc1OCC,0,0,0,0,0,0
CS(=O)(=O)Nc1ccccc1C(=O)Nc1ccccc1C(=O)N1CCCC1,0,0,0,0,-,0
COc1ccc(/C=N/Nc2ccccn2)cc1OC,?,?,?,7.57µM,-,?
Cc1ccc(NCc2n[nH]c(=S)n2Cc2ccccc2)cc1Cl,0,0,0,?,-,0
COc1ccc(S(=O)(=O)c2nnn(-c3cccc(Cl)c3)c2N)cc1,0,0,0,0,0,0
O=C(Nc1ccc(F)c(Cl)c1)c1cc(S(=O)(=O)NCc2ccc3c(c2)OCO3)ccc1F,-,-,-,0,-,-
Cc1ccc(NC(=O)c2ccccc2-c2ccc(C(F)(F)F)cc2)cc1S(=O)(=O)N1CCOCC1,0,0,20.6µM,0,0,0
O=C(O)c1ccc(/C=N/NC(=O)C(O)(c2ccccc2)c2ccccc2)cc1,0,0,0,0,-,0
Cc1cc(C)c(/C=C/c2onc(C)c2S(=O)(=O)N2CCC(C(=O)N3CCN(c4ccccc4)CC3)CC2)c(C)c1,-,-,-,0,-,-
Cc1cc(OCC(=O)NC(Cc2c[nH]c3ccccc23)C(=O)O)ccc1Cl (stereo unspecified),-,-,-,?,0,-
O=c1[nH]c(=O)c2cn[nH]c2[nH]1,0,0,0,0,-,0
CCc1c2c(nc3cccc(SC)c13)COC2,-,-,-,-,0,-
COc1ccc(C)cc1NC(=O)CSc1nc(=O)n(Cc2ccccn2)c2c1CCC2,-,-,-,0,-,-
Cc1ccc(-n2nnnc2SC(C)C(=O)NCC(=O)Nc2ccc(F)c(F)c2F)c(C)c1 (stereo unspecified),0,0,18.4µM,0,0,0
Cc1ccc(OCC(=O)N2CCN(C(=O)c3cccs3)CC2)cc1,0,0,0,0[2.3 µM],0,0
CCOc1ccccc1N1CC(c2nc3ccccc3n2CCCOc2ccc(OC)cc2)CC1=O (stereo unspecified),-,-,-,13.5µM,?,-
SMILES,NPC1 prom act,ELG1 genotoxic,ELG1 DNA repair,FLuc modulator,SMN2 splice up,Rab9 promoter act
CCOc1ccc(/C=N/Nc2cc(N3CCOCC3)nc(C)n2)c(O)c1,0,0,0,0,-,0
COc1ccc(-c2nc3ccccc3o2)cc1NC(=O)COc1ccc(C(C)(C)C)cc1,-,-,-,0,5µM,-
CCOCc1nnc(NC(=O)c2ccc(OC)cc2)s1,0,0,?,0,17.8µM,0
O=C(Nc1ccc(Cl)cc1)N1CCN(c2ccc3nnc(-c4ccc(F)cc4)n3n2)CC1,0,0,4.6µM,0,0,0
O=C(Nc1cccc(-c2nc3cc(Cl)ccc3o2)c1)C1CCCO1 (stereo unspecified),0,0,?,0[2.3 µM],25.1µM,0
O=C(OCCN1CCCCC1)c1c[nH]c2ccccc12,0,0,?,0,0,0
COCc1cc(=O)[nH]c2cc(NC(=O)c3cccc(OC)c3)c(C)cc12,0,0,0,0,-,0[1.84 µM]
Cc1cc(NC(=O)c2cc(-c3cccnc3)nc3c(C)c(C)ccc23)no1,0,0,23µM,0,0,0
COc1cc(C)cc(OC)c1/C=C\C(=O)O,-,-,-,-,0[9.22 µM],-
CCOc1ccccc1NC(=O)Cn1nnc2sc(-c3ccccc3)cc2c1=O,-,-,-,0,0,-

# Assay outcomes as filed in PubChem.
